The text below walks through data of PubChem BioAssay (EPA / NIEHS).

Values joined by “and” are separate entries in the source; they are usually repeats but may differ in a detail not shown here. Identical values can stand only once. Results filed as inconclusive are left out. Active and inactive are the calls of the source. How the source made its calls: active means hit-call score of the fitted dose curve at least 0.9, where 1 is the maximum; inconclusive means response in the unintended direction; inactive means score below 0.9.

The target in the test is human Mitogen-Activated Protein Kinase 1 (MAPK 1), MAPK1 (gene 5594) (UniProt P28482). The test can be described thus: NVS_ENZ_hMAPK1: NovaScreen (NVS) Enzymatic Assay for human Mitogen-Activated Protein Kinase 1 (MAPK 1) (AID 2283175). Here is the method: NVS_ENZ_hMAPK1 is a biochemical, single-readout assay that uses extracted gene-proteins in a cell-free assay. Measurements were taken 1 hour after chemical dosing in a 384-well plate.NVS_ENZ_hMAPK1 is one of one assay component(s) measured or calculated from the NVS_ENZ_hMAPK1 assay. It is designed to make measurements of enzyme activity, a form of enzyme reporter, as detected with fluorescence intensity signals by Fluorescence and electrophoretic mobility shift technology.Data from the assay component NVS_ENZ_hMAPK1 was analyzed into 1 assay endpoint. This assay endpoint, NVS_ENZ_hMAPK1, was analyzed in the positive analysis fitting direction relative to DMSO as the negative control and baseline of activity. Using a type of enzyme reporter, loss-of-signal activity can be used to understand changes in the enzymatic activity as they relate to the gene MAPK1. Furthermore, this assay endpoint can be referred to as a primary readout, because this assay has produced multiple assay endpoints where this one serves a enzymatic activity function. To generalize the intended target to other relatable targets, this assay endpoint is annotated to the kinase intended target family, where the subfamily is serine/threonine kinase.
human Mitogen-Activated Protein Kinase 1 (MAPK 1), MAPK1 (gene 5594), sequence (P28482 whole entry, looked up): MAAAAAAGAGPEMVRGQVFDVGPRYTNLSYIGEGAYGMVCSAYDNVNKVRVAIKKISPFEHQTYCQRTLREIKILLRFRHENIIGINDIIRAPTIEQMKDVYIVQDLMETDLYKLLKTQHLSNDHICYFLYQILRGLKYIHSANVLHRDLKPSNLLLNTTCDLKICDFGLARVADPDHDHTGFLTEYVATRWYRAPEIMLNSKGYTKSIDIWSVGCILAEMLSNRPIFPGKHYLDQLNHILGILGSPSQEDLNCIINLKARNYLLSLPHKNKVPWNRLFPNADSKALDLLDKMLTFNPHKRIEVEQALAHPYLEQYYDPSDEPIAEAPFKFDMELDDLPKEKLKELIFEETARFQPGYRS
Binding assays used specific radioligands (tritiated, iodinated) with non-radioactive competitive displacement ligands in agonist or antagonist protocols (as indicated) and various reference compounds and inhibitors to titrate specific binding to receptors and transporters. Most enzyme assays (CYPs, kinases, phosphatases, proteases, HDACs) used recombinant protein and specific substrates (fluorescence mostly, some colorimetric and radioactive) and inhibitors, followed by a biochemical separation of substrate and product. All assays for the biochemical HTS were initially run in duplicate at a single concentration (10 uM for CYP450 assays and 25 uM for all others). Assay-chemical combinations meeting a pre-defined threshold (e.g., 30% inhibition and other criteria defined below) were then run in singleton concentration-response format with maximum concentration of 20 uM for CYPs and 50 uM for all others. Each assay was run with positive and negative controls, and concurrent controls on every plate. The follow-up (secondary) screen tested active chemical-pairs in concentration series, as well as a few additional assays not tested in the primary screen, some selected negative inactives, and several cases re-run in the concentration series for confirmatory purposes.
On to `CC(C)CCCCCCc1ccc(O)cc1`, for which the outcome was inactive.
Consider `CCCCCCCC=O`, for which the molecule was called inactive.
As to `c1ccc2ccccc2c1`, the molecule was called inactive.
On the same count and under the same terms, next, `COCCO`: “inactive”; `Cc1ccc(-c2cc(C(F)(F)F)nn2-c2ccc(S(N)(=O)=O)cc2)cc1`: “inactive”.
As for `S=C(S)NCCNC(=S)S.[Mn+2].[S-]C([S-])=NCCN=C([S-])[S-].[Zn+2]`, the AC50 was 7.49 µM (active) and 1.15 µM (active).
As for `Cc1cn([C@H]2C[C@H](N=[N+]=[N-])[C@@H](CO)O2)c(=O)[nH]c1=O`, the result was inactive.
On to `COCCOC[C@H](CC1(C(=O)NC2CCC(C(=O)O)CC2)CCCC1)C(=O)Oc1ccc2c(c1)CCC2` (stereo partly drawn), for which the result was inactive.
Still for that read-out and setting: under `Cc1nc(-c2ccccn2)ncc1C(=O)Nn1cc(C)c2cc(F)ccc21` stands “inactive”; under `O=C(O)c1cccc(C[C@@H]2COc3ccc(OCc4nc5cc(F)ccc5s4)cc3[C@@H]2O)c1`, “inactive”; under `NCCO`, “inactive”.
Same read-out and setting: under `O=C(Nc1ccc([N+](=O)[O-])cc1Cl)c1cc(Cl)ccc1O` stands “inactive”; under `CC(C)(c1ccc(O)cc1)c1ccc(O)cc1`, “inactive”.
With `S=C([S-])NCCNC(=S)[S-].[Mn+2]`, the half-maximal activity concentration (AC50) was 5.17 µM (active).
On to `CCOC(N)=O`, for which the call was inactive.
For the molecule `C[Si]1(C)O[Si](C)(C)O[Si](C)(C)O[Si](C)(C)O1`, the molecule was classed as inactive.
Still for that read-out and setting: next, `CN(C)C(=O)NC1(c2ccccc2)CCN(CCC[C@]2(c3ccc(Cl)c(Cl)c3)CCCN(C(=O)c3ccccc3)C2)CC1`: “inactive”; `COc1ccc(OC(F)(F)F)cc1CN[C@H]1CCCN[C@H]1c1ccccc1`: “inactive”.
The same measure, in the same setting: next, `CCCc1cc(=O)[nH]c(=S)[nH]1`: “inactive”; `CCCOc1ccc(S(=O)(=O)N2CCN(CC)CC2)cc1-c1nc2c(CC)n(Cc3ccccn3)nc2c(=O)[nH]1`: “inactive”.
The same measure, in the same setting: next, `Nc1ccn([C@@H]2O[C@H](CO)[C@@H](O)[C@@H]2O)c(=O)n1`: “inactive”.
Regarding `CCc1c(C(=O)NN2CCCCC2)nn(-c2ccc(Cl)cc2Cl)c1-c1ccc(Br)cc1`, the result was inactive.
Same read-out and setting: under `Cc1ncc([C@@H](CCCCCCc2ccc3c(n2)NCCC3)CC(=O)O)cn1` stands “inactive”.
